Reference: PubChem BioAssay (Tox21)
Where “and” joins values, the source holds several entries; their conditions need not be identical. Equal entries are not always repeated. Results filed as inconclusive are left out. The source holds several records for some structures; these can differ, active in one and inactive in another. Calls of active or inactive are those of the source. Calls follow the shape of the dose curve; as a rule, active = well fitted curve in the direction sought with a large enough effect in the repeat runs; inconclusive = weak or mixed curves; inactive = no such curve, though single readings can be large; an effect the other way counts as inactive or inconclusive. Positions of bridges follow the written chain, without caps; N, C: chain ends. Non-standard residues stand in square brackets, D forms with d. Residues, ends and D or L forms follow the SMILES beside them. *: point of attachment. X1 = CC[C@@H](C)[C@@H](N)C1=N[C@H](C(=O)*)CS1; d(aIle) = CC[C@H](C)[C@@H](N)C(=O)O; dOrn = NCCC[C@@H](N)C(=O)O

Tests used:
[1] = qHTS assay to identify small molecule antagonists of the glucocorticoid receptor (GR) signaling pathway - cell viability counter screen (AID 720693); also: nearly all actives have a fitted effect of over 55% in size
[2] = qHTS assay for identifying genotoxic compounds that show differential cytotoxicity against isogenic chicken DT40 cell lines with known DNA damage response pathways - wild type cell line (AID 743012); also: nearly all actives have a fitted effect of over 60% in size
How it was run: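 Viability by ATP luminescence (CellTiter-Glo, 30 min RT) after 40 h compound treatment at 37 C/5% CO2, using 300 parental DNA repair-proficient DT40 cells per well.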

[3] = qHTS assay for identifying genotoxic compounds that show differential cytotoxicity against isogenic chicken DT40 cell lines with known DNA damage response pathways - Rev3 mutant cell line (AID 743014); also: nearly all actives have a fitted effect of over 55% in size
[4] = qHTS assay for identifying genotoxic compounds that show differential cytotoxicity against isogenic chicken DT40 cell lines with known DNA damage response pathways - Rad54/Ku70 mutant cell line (AID 743015); also: nearly all actives have a fitted effect of over 60% in size
[5] = qHTS assay to identify small molecule antagonists of the androgen receptor (AR) signaling pathway - cell viability counter screen (AID 743033; also: nearly all actives have a fitted effect of over 45% in size)
[6] = qHTS assay to identify small molecule antagonists of the androgen receptor (AR) signaling pathway using the MDA cell line - cell viability counter screen (AID 743041; also: nearly all actives have a fitted effect of over 45% in size)
How it was run: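 qHTS viability read-out; MDA-kb2 AR-luc; R1881-stimulated; 16 h exposure at 37C, 0% CO2; CellTiter-Fluor, 30 min; fluorescence intensity.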

Measured: Potency
Potency is read from the fitted curve at half-maximal effect.

O=C(O)/C=C/C(=O)Nc1ccc(S(=O)(=O)Nc2nccs2)cc1
inactive: [1] | [2] | [3] | [4] | [5] | [6]

CC(=O)Nc1ccc(OC(C)=O)cc1
inactive: [1] | [2] | [3] | [4] | [5] | [6]

CO/N=C(\C(=O)N[C@@H]1C(=O)N2C(C(=O)[O-])=C(C[n+]3cccc4c3CCC4)CS[C@H]12)c1csc(N)n1
inactive: [1] | [2] | [3] | [4] | [5] | [6]

O=c1[nH]c(=O)n([C@H]2C[C@H](O)[C@@H](CO)O2)cc1/C=C/Br
inactive: [1] | [2] | [3] | [4] | [5] | [6]

NC(=O)[C@H]1O[C@@H](O)[C@H](O)[C@@H](O)[C@@H]1O
inactive: [1] | [2] | [3] | [4] | [5] | [6]

C(=C\c1ccncc1)/c1ccccc1
inactive and 26.6 µM (active): [2] | [3] | [4]
inactive: [1] | [5] | [6]

CC(C)CCC[C@@H](C)[C@H]1CC[C@H]2[C@@H]3CC=C4C[C@@H](O)CC[C@]4(C)[C@H]3CC[C@]12C
inactive: [1] | [2] | [3] | [4] | [5] | [6]

CCN(CC)CCNC(=O)c1ccc(NS(C)(=O)=O)cc1
inactive: [1] | [2] | [3] | [4] | [5] | [6]

COc1c(Br)cc(Br)c(C)c1Br
inactive: [1] | [2] | [3] | [4] | [5] | [6]

CO/N=C(\C(=O)N[C@@H]1C(=O)N2C(C(=O)O)=C(COC(C)=O)CS[C@H]12)c1csc(N)n1 (stereo in doubt)
inactive: [1] | [2] | [3] | [4] | [5] | [6]

CC1(C)S[C@@H]2[C@H](NC(=O)[C@@H](NC(=O)N3CCNC3=O)c3ccccc3)C(=O)N2[C@H]1C(=O)O
inactive: [1] | [2] | [3] | [4] | [5] | [6]

CC[C@@H](C)[C@@H](N)C1=N[C@H](C(=O)N[C@@H](CC(C)C)C(=O)N[C@@H](CCC(=O)O)C(=O)N[C@@H](C(=O)N[C@@H]2CCCCNC(=O)[C@@H](CC(N)=O)NC(=O)[C@@H](CC(=O)O)NC(=O)[C@@H](Cc3cnc[nH]3)NC(=O)[C@@H](Cc3ccccc3)NC(=O)[C@@H]([C@H](C)CC)NC(=O)[C@@H](CCCN)NC2=O)[C@@H](C)CC)CS1 (X1-LE[d(aIle)][dK][dOrn][dI][dF][dH][dD][dN]; lactam 4-C)
inactive: [1] | [2] | [3] | [4] | [5] | [6]

CC(C)(C)C(=O)OCC(=O)[C@H]1CC[C@H]2[C@@H]3CCC4=CC(=O)CC[C@]4(C)[C@H]3CC[C@]12C
inactive: [1] | [2] | [3] | [4] | [5] | [6]

NC(=O)[C@@H]1CCCN1C(=O)[C@H](Cc1cnc[nH]1)NC(=O)[C@@H]1CCC(=O)N1
inactive: [1] | [2] | [3] | [4] | [5] | [6]

C=CCN1C(=O)C(CC(C)C)NC1=S (configuration not stated)
inactive: [1] | [2] | [3] | [4] | [5] | [6]

CCN(CC)C(=O)c1cccnc1
inactive: [1] | [2] | [3] | [4] | [5] | [6]

COc1ccc(/C=N/NC(=O)c2ccncc2)c(C(=O)O)c1OC
inactive: [1] | [2] | [3] | [4] | [5] | [6]

CCN1\C(=C/C=C/C=C/c2sc3ccccc3[n+]2CC)Sc2ccccc21
active: [1] 23.9 µM and 21.3 µM | [2] 133 nM and 298 nM | [3] 237 nM and 841 nM | [4] 168 nM and 335 nM | [5] 2.68 µM and 8.49 µM | [6] 1.68 µM and 5.96 µM

CCCCCCCCCCCCN1CCCC1=O
active: [1] 43.6 µM | [2] 24.3 µM | [3] 30.6 µM | [4] 30.6 µM
inactive: [5] | [6]

CC(C)=CCC/C(C)=C/CC/C(C)=C/CC/C=C(\C)CC/C=C(\C)CCC=C(C)C
inactive: [1] | [2] | [3] | [4] | [5] | [6]

CNCC(=O)N[C@@H](CCCN=C(N)N)C(=O)N[C@H](C(=O)N[C@@H](Cc1ccc(O)cc1)C(=O)N[C@H](C(=O)N[C@@H](Cc1cnc[nH]1)C(=O)N1CCC[C@H]1C(=O)N[C@@H](C)C(=O)O)C(C)C)C(C)C
inactive: [1] | [2] | [3] | [4] | [5] | [6]

C/C(=C(/CCO)SSCC1CCCO1)N(C=O)Cc1cnc(C)nc1N (configuration not stated)
inactive: [1] | [5] | [6]
active: [2] 23.7 µM and 11.9 µM | [3] 23.7 µM | [4] 26.6 µM
